{"source": "PubChem BioAssay AID449762", "about": "(Southern Research Specialized Biocontainment Screening …, 2010)", "note": "Screen size: about 330,000 compounds; about 1,900 (0.58%) were called active. Inconclusive results (about 4%) are left out. These entries were drawn from the full list. Measured potencies and affinities stand elsewhere. Values without a mark were called inactive. No stated cut-off is given here; in the data, inconclusive means inhibition above about 70% without an active follow-up result; inactive means below that."}
{"assay": "M. tuberculosis growth inhibition, HTS (AID 449762);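 further: bacterial growth assessed after seven days of incubation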", "conditions": "M. tuberculosis H37Rv growth inhibition, 7H9 media; at 25 µM; hits give high values", "units": {"inhibition": "%"}}
{"smiles": "O=[N+]([O-])c1cc([N+](=O)[O-])c(Oc2cc(F)ccc2F)cc1NN1CCCCC1", "inhibition": 5.39}
{"smiles": "O=C(NCCc1ccccc1)C(=O)c1cn(CC(=O)N2CCCC2)c2ccccc12", "inhibition": -0.08}
{"smiles": "COc1cc(NC(=O)c2cccnc2SC)cc(OC)c1OC", "inhibition": -4.5}
{"smiles": "Cc1cccc(NC(=O)c2nc[nH]c2C(=O)N(C)Cc2ccccc2)c1", "inhibition": 27.5}
{"smiles": "COc1cc(OC)cc(C(=O)N[C@H](C(=O)NC23CC4CC(CC(C4)C2)C3)C(C)C)c1", "inhibition": -8.25}
{"smiles": "CCCCCN(C(=O)CCC(=O)OCCOc1cccc(C)c1)c1c(N)n(CCCC)c(=O)[nH]c1=O", "inhibition": 44.3}
{"smiles": "CCOc1cc(NC(=S)Nc2ccc(Cl)cc2)c(OCC)cc1NC(C)=O", "inhibition": -3.61}
{"smiles": "CCOc1cc(Cl)c(NC(C)=O)cc1OCC", "inhibition": -1.54}
{"smiles": "CC(=O)c1cccc(NC(=O)C(C)OC(=O)c2ccc(Br)o2)c1", "note": "(stereo not drawn)", "inhibition": 4.17}
{"smiles": "CCOC(=O)C1CCN(c2cc3c(cc2NC(=O)c2ccccc2)n(C)c(=O)n3C)CC1", "inhibition": -3.19}
{"smiles": "CCOC(=O)C1CCN(c2cc3c(cc2NC(=O)c2ccccc2F)n(C)c(=O)n3C)CC1", "inhibition": 4.71}
{"smiles": "CCc1ccc(NC(=O)C2C3C=CC(C4CC34)C2C(=O)O)cc1", "note": "(stereo not drawn)", "inhibition": 4.87}
{"smiles": "CCCCCCNC(=O)C(=O)NCCc1ccc(Cl)cc1", "inhibition": -8.55}
{"smiles": "CCCCCc1ccc(CC(=O)O)cc1", "inhibition": -9.58}
{"smiles": "NS(=O)(=O)c1cc(C(=O)OC2CCOC2=O)ccc1Cl", "note": "(stereo not drawn)", "inhibition": -0.59}
{"smiles": "N/C(=N\\OC(=O)c1ccc2c(c1)OCO2)c1ccc([N+](=O)[O-])cc1", "inhibition": 0.35}
{"smiles": "CS(=O)(=O)O/N=C1\\CCCCC1c1ccc([N+](=O)[O-])cc1[N+](=O)[O-]", "note": "(stereo not drawn)", "inhibition": 11.2}
{"smiles": "CCN(CC)CCNc1ncnc2c1sc1nc(N3CCOCC3)c3c(c12)CCCC3", "inhibition": 13.5}
{"smiles": "COc1ncnc2c1sc1nc(-c3ccccc3)c3c(c12)CCCC3", "inhibition": 2.95}
{"smiles": "Cc1nc(-c2c(C(=O)NNC(=O)Nc3c(C)cccc3C)noc2C)cs1", "inhibition": -5.09}
{"smiles": "COc1ccc(OC)c(C(=O)NC2CC(C)(C)Cc3c2cnn3-c2ccccc2)c1", "note": "(stereo not drawn)", "inhibition": 12.2}
{"smiles": "CC(C)CC(=O)Nc1cccc(NC(=O)c2ccccc2Cl)c1", "inhibition": 0.24}
{"smiles": "COc1ccc(CSc2nc3ccccc3c(=O)[nH]2)cc1F", "inhibition": 2.06}
{"smiles": "COc1ccc(N2C(=O)NC(=O)/C(=C\\c3cn(C)c4ccccc34)C2=O)cc1", "inhibition": 3.04}
{"smiles": "Cn1cc(C=C2C(=O)NC(=O)NC2=O)c2ccccc21", "inhibition": -7.12}
{"smiles": "COC(=O)c1ccc(C(c2c(N)n(CC(C)C)c(=O)[nH]c2=O)N2CCN(c3ccccc3)CC2)cc1", "note": "(stereo not drawn)", "inhibition": 7.1}
{"smiles": "CCOC(=O)CC(=O)CSc1nnc2c(n1)[nH]c1ccccc12", "inhibition": 7.32}
{"smiles": "COc1ccc(C2CC(c3c(Cl)cccc3Cl)n3nc(N)nc3N2)cc1", "note": "(stereo not drawn)", "inhibition": -4.95}
{"smiles": "Cc1cc(C)nc(NC(=S)NC(=O)c2ccccc2)n1", "inhibition": -0.74}
{"smiles": "O=C(C1CCC(CNc2c(N3CCCCC3)c(=O)c2=O)CC1)N1CCCC1", "note": "(stereo not drawn)", "inhibition": -1.43}
{"smiles": "CC1CCN(C(=O)C2CCC(CNc3c(N4CCCCC4)c(=O)c3=O)CC2)CC1", "note": "(stereo not drawn)", "inhibition": -6.49}
{"smiles": "CC(=O)NCC1CCCN(C(=O)c2ccc(OC3CCN(Cc4ccccn4)CC3)cc2)C1", "note": "(stereo not drawn)", "inhibition": 8.85}
{"smiles": "CC(Oc1ccc2c3c(c(=O)oc2c1)CCC3)C(=O)NC1CCN(Cc2ccccc2)CC1", "note": "(stereo not drawn)", "inhibition": 5.54}
{"smiles": "O=C(NCc1ccccc1Cl)c1ccc(S(=O)(=O)Nc2cccc(C(F)(F)F)c2)cc1", "inhibition": -11.7}
{"smiles": "S=C(NCc1cccnc1)Nc1ccc(Oc2ccccc2)cc1", "inhibition": 4.52}
{"smiles": "Clc1ccc(-c2nc(N3CCCCC3)nc3ccccc23)cc1", "inhibition": 8.31}
{"smiles": "c1ccc(-c2nc(N3CCCCC3)nc3ccccc23)cc1", "inhibition": 36.9}
{"smiles": "COc1cc(OC)cc(C(=O)Nc2cccc(-c3ccc(N4CCOCC4)nn3)c2)c1", "inhibition": -3.98}
{"smiles": "COc1ccc(C(=O)NNC(=O)c2ccc(S(=O)(=O)N3CCOCC3)cc2)cc1", "inhibition": 0.01}
{"smiles": "CCCN1C(=O)C2(SC(NC(C)=O)=NN2C(C)=O)c2cc(C)ccc21", "note": "(stereo not drawn)", "inhibition": -6.76}
{"smiles": "COc1ccc(OC)c(S(=O)(=O)N2CCN(C34CC5CC(CC(C5)C3)C4)CC2)c1", "inhibition": 2.72}
{"smiles": "COc1cc(F)ccc1S(=O)(=O)N1CCN(C23CC4CC(CC(C4)C2)C3)CC1", "inhibition": 9.71}
{"smiles": "NC(=S)N=Nc1c(O)[nH]c2ccccc12", "inhibition": -9.66}
{"smiles": "Oc1[nH]c2ccc(Br)cc2c1N=NC(=S)N1CCOCC1", "inhibition": 7.05}
{"smiles": "CCCc1cc(C(=O)Nc2ccc(C(C)=O)cc2)no1", "inhibition": 29.9}
{"smiles": "CCc1ccc(NC(=O)c2cc(CC(C)C)on2)cc1", "inhibition": 4.83}
{"smiles": "CCOc1ccc(C(=S)N2CCN(C)CC2)cc1", "inhibition": -1.09}
{"smiles": "CCc1nc(C)cn1S(=O)(=O)c1cc(Cl)c(OC)cc1Cl", "inhibition": -6.76}
{"smiles": "CCN(CC)C(=O)c1ccc2c(c1)N(Cc1ccccc1)C(=O)CS2=O", "note": "(stereo not drawn)", "inhibition": 0.11}
{"smiles": "Cc1ccc(C(=O)Nc2cccc(C(F)(F)F)c2)cc1NC(=O)c1nccn1C", "inhibition": -2.57}
{"smiles": "CC(=O)c1ccccc1NC(=O)COC(=O)CCC1CCCC1", "inhibition": 9.67}
{"smiles": "O=C1/C(=C/c2cccnc2)CC/C1=C\\c1cccnc1", "inhibition": -0.97}
{"smiles": "CC(C)/C=C1\\CC/C(=C\\c2cccnc2)C1=O", "inhibition": 11}
{"smiles": "COc1cc(/C=C/C(=O)OC(C)C(=O)Nc2ccc(Cl)cn2)ccc1OC(F)F", "note": "(stereo not drawn)", "inhibition": 28.3}
{"smiles": "COc1ccc(Nc2nc(Cl)nc(NCc3ccco3)n2)c(OC)c1", "inhibition": -5.12}
{"smiles": "Cc1noc(NS(=O)(=O)c2ccc(NC(=O)/C=C/c3ccc(C(C)C)cc3)cc2)c1C", "inhibition": -12.3}
{"smiles": "CCN(CC)c1ccc(C=C2C(=O)N(C)C(=S)N(C)C2=O)o1", "inhibition": 1.5}
{"smiles": "CC(C)N1C(=O)S/C(=C\\c2ccc(-c3ccc(Cl)c(C(=O)O)c3)o2)C1=O", "inhibition": 4.73}
